Source: PubChem
Rows were chosen to be rich in hits. Some 14% of all compounds tested hit in one or more screens of this group.
4-MU autofl: qHTS Assay for Spectroscopic Profiling in 4-MU Spectral Region. compound autofluorescence, 340/450 nm, 4-MU equivalents; stronger effect = higher value. max dye-equivalent concentration, M. 59,000 tested, 11% active; in the data active means max dye-equivalent concentration above about 10 nM; inconclusive means mostly about 1.1 nM to 9.6 nM
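Compounds in 100 mM Tris, pH 8.0, incubated 15 min at room temperature, then fluorescence read at 340 nm excitation/450 nm emission. Signal converted to 4-MU dye-equivalent concentration using an on-plate six-point 4-MU standard curve.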
CRE-bla Fsk: Cell signaling CRE-BLA (Fsk stim); CHO CRE-bla reporter (cAMP response element driving beta-lactamase), forskolin EC10, beta-lactamase ratio; Potency, µM (highest dose often 38.2 µM), inactives show at the highest dose activity change, negative = inhibition, usual class: activators; 71,000 tested, 2.5% active; AID 662, 2007; active means well fitted activation curve with a large enough effect in the signal ratio, with a control signal flat, not every such curve was filed as active; inconclusive means small, poorly fitted or top-dose-only effect, or effect the other way, or a change in a side signal; the % refers to the signal ratio; further: potency means the concentration at half of the fitted maximal effect; % of control where 0% means no effect
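Beta-lactamase reporter under a cAMP responsive element in CHO cells; compounds tested in titration series against EC10 NKH 477, 3 h at 37 °C. Read-out: CCF4 FRET ratio 460nm/530nm (excitation 405nm) giving %Activity, fitted to AC50.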
A350 autofl: qHTS Assay for Spectroscopic Profiling in A350 Spectral Region. max dye-equivalent concentration, M. 59,000 tested, 11% active. Compound autofluorescence, 340/450 nm, Alexa 350 dye-equivalents; stronger effect = higher value; in the data active means max dye-equivalent concentration above about 10 nM; inconclusive means mostly about 1.1 nM to 9.6 nM
HADH2 inh: qHTS Assay for Inhibitors of HADH2 (Hydroxyacyl-Coenzyme A Dehydrogenase, Type II); 73,000 tested, 3.4% active; 3-hydroxyacyl-CoA dehydrogenase type-2 (Homo sapiens), Q99714; Potency, µM (series often up to 57.1 µM), inactives show at the highest dose activity change, negative = inhibition, actives largely listed as inhibitors; AID 886, 2007; recombinant HADH2, NADH fluorescence, beta-hydroxybutyryl-CoA; further: potency means the concentration at half of the fitted maximal effect; on the % scale 0 is the no-effect control and ±100 the full control effect; nearly all actives have a fitted effect of over 60% in size
Target sequence (Q99714 whole entry, looked up, one chain of several): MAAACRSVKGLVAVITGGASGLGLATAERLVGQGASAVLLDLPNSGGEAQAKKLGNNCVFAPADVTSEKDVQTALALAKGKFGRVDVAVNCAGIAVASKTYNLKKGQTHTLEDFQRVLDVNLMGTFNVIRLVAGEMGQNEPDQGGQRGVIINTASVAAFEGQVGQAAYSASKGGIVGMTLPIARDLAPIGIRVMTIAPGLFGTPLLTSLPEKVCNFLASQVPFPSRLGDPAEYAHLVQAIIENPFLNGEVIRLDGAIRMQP
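Activity measured as NADH fluorescence gain (360/450 nm), taken as the change between first and last reads of a 4-min kinetic run. Conditions: pH 9.0 Tris buffer, 20 nM E. coli-expressed His-tagged enzyme, 1 mM NAD+, 90 uM beta-hydroxybutyryl-CoA; 15-min compound preincubation.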
AID923: qHTS Assay for Allosteric/Competitive Inhibitors of Caspase-1: Spectroscopic Profiling in AFC Spectral Region; compound fluorescence, AFC spectral region (405/520 nm); 75,000 tested, 1.1% active; Potency, µM (top dose mostly 57.5 µM), for the others: at the top dose fluorescence increase, most hits filed as activators; further: potency means the concentration at half of the fitted maximal effect; 0% is about no effect
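Compound autofluorescence profiled at 405 nm ex/520 nm em during kinetic caspase 1 run (50 nM enzyme, 5 uM Ac-WEHD-AFC, HEPES pH 7.5, 10 mM DTT). Titration up to 57 uM; baseline from regression intercept, normalized to AFC standard curve.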
HSD17B inhib: qHTS Assay for Inhibitors of HSD17B4, hydroxysteroid (17-beta) dehydrogenase 4 | 3-hydroxyacyl-CoA dehydrogenase type-2 (Homo sapiens), Q99714 | recombinant HSD17B10, NADH fluorescence kinetic | Potency, µM (top dose mostly 57.1 µM), without a hit: at the highest dose activity change, negative = inhibition, usual class: inhibitors | 75,000 tested, 7.6% active;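 further: the protocol describes HADH2 (HSD17B10) and not the HSD17B4 of the title; potency means the concentration at half of the fitted maximal effect; on the % scale 0 is the no-effect control and ±100 the full control effect; nearly all actives have a fitted effect of over 70% in size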
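Enzyme plus compound, 15 min room temperature; substrate mix added (NAD+ 1 mM, beta-hydroxybutyryl-CoA 90 uM final); plates read kinetically for NADH fluorescence. HADH2 was His-tagged, E. coli-derived, 20 nM.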
* marks the source's active call; other numbers are inactive results; i = inactive; ? = inconclusive; · = no result shown; [ ] = dose if it differs, or a comment. Unless noted, the call rests on the fitted dose curve; in most records, active means well fitted curve in the direction sought with a large enough effect; inconclusive means small, poorly fitted or top-dose-only effect, or another doubt; inactive means no such curve, though single readings can be large; an effect the other way counts as inactive or inconclusive.

SMILES | 4-MU autofl | CRE-bla Fsk | A350 autofl | HADH2 inh | AID923 | HSD17B inhib
Cc1ccc(-c2c3c(=O)n(C)c(=O)n(C)c3cn2Cc2ccccn2)cc1 | 5.4e-08M* | ? | 6.8e-08M* | 11% | 4% | -12%
COc1cc2ccccc2cc1C(=O)OCC(=O)N1CCOCC1 | 9.8e-07M* | -3% | 9.2e-07M* | ? | 2% | 7.9µM*
CCOC(=O)c1c(C(=O)OCC)c(C)n(N2C(=O)CSC2=S)c1C | i | ? | i | ? | 1% | ?
CCCn1c(-c2ccc(F)cc2)nc2c(NCCCN(C)C)nc(C)nc21 | · | 9% | · | ? | 1% | 25µM*
O=C1CCCC2=C1C(c1cccs1)n1nc(SCc3ccccc3F)nc1N2 (configuration not stated) | 5.7e-08M* | -13% | 5.5e-08M* | 16µM* | 1% | 25µM*
COc1ccc(-c2ccc(-c3nnc(Cc4ccc(OC)c(OC)c4)o3)cc2)cc1 | ? | 4% | ? | 4% | -1% | 2.5µM*
O=c1c2ccccc2c(C=NCCCN2CCOCC2)c(O)n1Cc1ccccc1 | 1.2e-08M* | 16% | 1.3e-08M* | 13% | 1% | 3%
CCc1c(C)nc2[nH]nc(-c3ccccc3)n2c1=O | · | 5% | · | 9% | 1% | 32µM*
N=C1CCC[C@@H]1C(=S)SCCC(N)=O | i | -5%[7.6 µM] | i | -3%[11.4 µM] | 5%[11.5 µM] | -2%[11.4 µM]
Fc1ccc(-c2cc3nc(-c4ccccc4)cc(N4CCOCC4)n3n2)cc1 | 6.8e-07M* | ? | 5.3e-07M* | 10µM* | 2% | 13µM*
COc1ccc(-c2noc(-c3cccc(Cl)c3)n2)cc1OC | i | 2% | i | 2% | 2% | -17%
c1ccc2[nH]c(CSc3nnc(-c4ccncc4)o3)nc2c1 | ? | 4µM* | ? | -1% | 0% | -15%
CCOC(=O)CCCCC(=O)c1[nH]c(=O)[nH]c1CSc1nc(-c2ccccc2)c(C#N)c(=O)[nH]1 | i | -7% | i | 25µM* | -1% | -25%
CCCCN(C)CCCNC(=O)c1ccc(N2CCCC2=O)cc1 | 1e-08M* | -24% | ? | 21% | 1% | -1%
COc1ccc(C(=O)N2CCC3(CCCN(Cc4nccs4)C3)CC2)cc1 | i | -18% | i | 2% | 0% | 7%
COc1cccc(CCc2ccccc2OCC[C@@H]2C[C@@H](O)CN2C)c1 | · | · | · | ? | -4% | -11%
CCOC(=O)c1ccc(N2CSC3=C(C#N)C(c4cccs4)CC(=O)N3C2)cc1 (configuration not stated) | · | 16% | · | 5µM* | 2% | -9%
COc1ccccc1CNc1ccnc(-c2ccc(N(C)C)cc2)n1 | ? | 13µM* | ? | ? | 7% | 4µM*
COC(=O)C1=C(NC(=O)c2cccs2)CCS1 | i | ? | i | -4% | 10% | -6%
O=C(c1ccncc1)N1CCC2(CC1)CN(c1cccc(-c3ccccc3)c1)C2 | i | 4% | i | -23% | -4% | 25µM*
CC1(C)CC[C@]2(C(=O)O)CC[C@]3(C)C(=CCC4[C@@]5(C)CC[C@H](O)C(C)(C)C5[C@H](O)C[C@]43C)C2C1 (some centres not stated) | · | · | · | · | -4% | -7%
Cc1cc(Nc2cccc(C)c2C)n2nc(C)nc2n1 | · | ? | · | -1% | -1% | 2%
COC(=O)C1CCN(C(=O)c2cc(OC)c(OC)c(OC)c2)CC1 | i | 12% | i | 1% | 0% | 1%
